Experimental data published in PubChem BioAssay.
Values joined by “and” are separate entries in the source; they are usually repeats but may differ in a detail not shown here. Equal entries are not always repeated. Some structures have more than one record in an assay (separate samples or runs), and their calls can disagree. Active and inactive are the calls of the source. No stated cut-off is given here; in the data, active means fold change permeability below about 0.7 or above about 1.3; inactive means in between.

Assay: modulators of brain endothelial barrier permeability, primary screen, cell-based, FITC-avidin fluorescence, HTS (AID 1963498); further: test concentration not given here
Conditions: actives lie on both sides
In the case of `C[C@H](C#Cc1ccc(Cc2ccc(F)cc2)s1)N(O)C(N)=O`, the fold change permeability is reported as 1.1 (inactive).
For `Cc1cc(Nc2cc(N3CCN(C)CC3)nc(Sc3ccc(NC(=O)C4CC4)cc3)n2)n[nH]1`, the fold change permeability was 1.6 (active).
In the case of `CCCN[C@H]1CCc2nc(N)sc2C1`, the fold change permeability is reported as 1.1 (inactive).
In the case of `O=C(O)C1CCNCC1`, the fold change permeability is reported as 1.2 (inactive).
With `O=c1[nH]c2cc(C(F)(F)F)ccc2n1-c1cc(C(F)(F)F)ccc1O` the fold change permeability was 1.3 (active).
With `CN1C2CCC1CC(OC(=O)c1c[nH]c3ccccc13)C2` (centres undefined) the fold change permeability was 1.6 (active).
In the case of `Cn1cc(C(F)(F)F)nc1-c1ccc(OCC(O)CNCCOc2ccc(O)c(C(N)=O)c2)cc1` (centres undefined), the fold change permeability is reported as 1.3 (active).
With `CC(C)(C)NCC(O)COc1cccc2[nH]c(=O)[nH]c12` (centres undefined) the fold change permeability was 1 (inactive).
For `NC1(C(=O)O)CCc2cc(C(=O)O)ccc21` (centres undefined), the fold change permeability was 1.1 (inactive).
With `COc1cccc(OC)c1-c1cc(C(=O)NC2(C(=O)O)C3CC4CC(C3)CC2C4)nn1-c1ccc(C(=O)N(C)CCCN(C)C)cc1C(C)C` (centres undefined) the fold change permeability was 0.9 (inactive).
With `C(=C\c1ccccc1)/CN1CCN(C(c2ccccc2)c2ccccc2)CC1` the fold change permeability was 1.2 (inactive).
In the case of `O=C(c1cccc(-c2ccc(-c3cn(C(=O)N4CCCCC4c4ccccc4)nn3)cc2)c1)N1CCCCC1` (centres undefined), the fold change permeability is reported as 1.1 (inactive).
For `NC(N)=NCCC[C@H](NC(=O)[C@@H](N)Cc1ccc(O)cc1)C(=O)O`, the fold change permeability was 1.2 (inactive).
For `C=C1C[C@H]2[C@@H]3CCC4=CC(=O)CC[C@@H]4[C@H]3CC[C@]2(C)[C@@]1(OC(C)=O)C(C)=O`, the fold change permeability was 1.1 (inactive).
In the case of `CC(C)NC[C@H](O)c1ccc(O)c(O)c1`, the fold change permeability is reported as 1.2 (inactive) and 1.8 (active).
In the case of `FC(F)(F)c1ccccc1-n1ccnc1`, the fold change permeability is reported as 1.2 (inactive).
With `Cc1ccc(-n2sc(=O)n(Cc3ccc(F)cc3)c2=O)cc1` the fold change permeability was 1.1 (inactive).
With `O=C1c2c(O)cc(O)cc2O[C@H](c2ccc(O)c(O)c2)[C@H]1O` the fold change permeability was 1 (inactive).
In the case of `CN1CCN2c3ccccc3Cc3ccccc3C2C1` (centres undefined), the fold change permeability is reported as 1.1 (inactive).
For `COc1cc2nc(N3CCN(C(=O)c4ccco4)CC3)nc(N)c2cc1OC`, the fold change permeability was 1 (inactive).
With `CCCCCCCCCCCCCCSCC(=O)O` the fold change permeability was 1.6 (active).
In the case of `CCCCCCNc1nc(NC2CCN(C)CC2)c2cc(OC)c(OC)cc2n1`, the fold change permeability is reported as 1 (inactive).
For `CC(=O)O[C@H]1Cc2ccccc2N(C(N)=O)c2ccccc21`, the fold change permeability was 1.8 (active).
For `c1ccc(C2CN3CCSC3=N2)cc1` (centres undefined), the fold change permeability was 1 (inactive).
With `CCCc1c(-c2ccc(O)cc2)nn(-c2ccc(O)cc2)c1-c1ccc(O)cc1` the fold change permeability was 1.4 (active).
With `COc1ccc(-c2csc(NC(=O)[C@H]3CCCCN3S(=O)(=O)c3ccc(C)cc3)n2)cc1` the fold change permeability was 0.9 (inactive).
For `O=C1CCC(c2ccc(-n3ccnc3)cc2)=NN1`, the fold change permeability was 1.1 (inactive).
In the case of `N=C(N)SCCN`, the fold change permeability is reported as 1.1 (inactive).
With `CCC(NC(C)C)C(O)c1ccc(O)c(O)c1` (centres undefined) the fold change permeability was 1.9 (active).
With `O=C(NCc1cccnc1)c1ccc([N+](=O)[O-])o1` the fold change permeability was 1 (inactive).
In the case of `CN(C)c1cc2c(Nc3ccc4c(cnn4Cc4ccccc4)c3)ncnc2cn1`, the fold change permeability is reported as 3.5 (active).
In the case of `Oc1cc(O)c2c(c1)O[C@H](c1ccc(O)c(O)c1)[C@@H](O)C2`, the fold change permeability is reported as 0.8 (inactive).
With `CCN(CC)CCCCCCCCOC(=O)c1cc(OC)c(OC)c(OC)c1` the fold change permeability was 1.1 (inactive).
For `NCCCNCCSP(=O)(O)O`, the fold change permeability was 0.9 (inactive).
For `[Li+]`, the fold change permeability was 1 (inactive).
In the case of `CN(C)CCOC(=O)COc1ccc(Cl)cc1`, the fold change permeability is reported as 0.9 (inactive).
With `CC(N)(C(=O)O)c1ccc(C(=O)O)cc1` (centres undefined) the fold change permeability was 0.9 (inactive).
In the case of `COc1cc(C(O)C(=O)O)ccc1O` (centres undefined), the fold change permeability is reported as 1 (inactive).
In the case of `O=C(O)CN(CCOCCOCCN(CC(=O)O)CC(=O)O)CC(=O)O`, the fold change permeability is reported as 0.8 (inactive).
